From PubChem BioAssay AID1259318 (Sanford-Burnham Center for Chemical Genomics, 2017)
The campaign covered roughly 370,000 compounds. About 3,000 (0.81%) were called active. The sample as a whole holds a higher share of actives than the screen did. Unmarked numbers belong to inactive results.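 The calls were made as follows: active = activity above about 14% (limit read from the data; passing the limit was not always enough); inactive = the rest.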

target: Nuclear receptor subfamily 1 group D member 1 (Homo sapiens) (UniProt P20393); assay: Rev-erbα–DNA interaction modulation – biochemical, FITC-DNA, fluorescence polarization, uHTS, primary screen (AID 1259318); details: Rev-erbα–FITC-DNA binding, 90 min, at 10 µM, active compounds read high;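 also: 0% = DMSO wells with 35 nM protein and 100% = DMSO wells with 750 nM protein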
Sequence (P20393 whole entry, looked up): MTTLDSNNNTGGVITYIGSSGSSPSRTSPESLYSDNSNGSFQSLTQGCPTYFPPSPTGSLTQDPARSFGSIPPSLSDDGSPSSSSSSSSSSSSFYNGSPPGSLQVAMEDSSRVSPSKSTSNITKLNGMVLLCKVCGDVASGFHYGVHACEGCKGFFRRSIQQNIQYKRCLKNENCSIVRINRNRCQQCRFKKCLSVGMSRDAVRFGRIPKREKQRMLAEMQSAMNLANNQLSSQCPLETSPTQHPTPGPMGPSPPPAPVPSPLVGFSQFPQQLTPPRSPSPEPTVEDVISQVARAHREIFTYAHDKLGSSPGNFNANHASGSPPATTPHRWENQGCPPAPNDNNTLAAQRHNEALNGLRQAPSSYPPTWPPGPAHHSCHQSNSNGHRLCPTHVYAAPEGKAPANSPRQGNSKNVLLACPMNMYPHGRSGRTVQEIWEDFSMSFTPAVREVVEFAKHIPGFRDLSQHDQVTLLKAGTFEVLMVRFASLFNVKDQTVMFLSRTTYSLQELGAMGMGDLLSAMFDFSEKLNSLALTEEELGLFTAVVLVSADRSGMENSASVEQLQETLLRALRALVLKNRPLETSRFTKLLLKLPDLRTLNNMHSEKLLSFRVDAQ

Compound	activity
CN(CC1CCCN(CCc2cccc(C(F)(F)F)c2)C1)C(=O)c1ccc2nc[nH]c2c1 (configuration not stated)	4.2%
O=C(NCc1ccc(Cl)cc1)c1cc2c(nc3sccn32)s1	25.1% (active)
Cc1nc2nc(SCC(=O)c3ccccc3)[nH]c2cc1Br	34.1% (active)
COC(=O)[C@]12C[C@H](CC(=O)NCc3ccccc3)C(=O)N(CCC3=CCCCC3)C1=C[C@H](C(C)C)O[C@@H]2C1CC1	-4.75%
CCOC(=O)c1cc(-c2nnc(-c3cc(OC)c(OC)c(OC)c3)o2)c(C)nc1C	9.45%
CC(=O)Nc1ccc(S(=O)(=O)N2CCN(S(=O)(=O)c3cccs3)CC2)cc1	-1.45%
CN(C)CCc1c[nH]c2ccc(Cn3cncn3)cc12	-0.58%
Cc1ccn2c(=O)nc(SCC(=O)NCc3ccc(F)cc3)nc2c1	10.3%
COC(=O)c1c(NC(C)=O)sc(C(=O)Nc2ccccc2OC)c1C	32.9% (active)
O=C(CCC(=O)c1cccs1)NC1CCCCCC1	3.87%
COCCN1C2=C(COC(C)(C)C2)C(=S)NC1c1ccccc1 (configuration not stated)	1.37%
COc1ccc(N(C(=O)c2snc(C(N)=O)c2N)C(C(=O)NC2CCCC2)c2ccco2)cc1OC (configuration not stated)	4.63%
CCCNC(=S)NC1CC2CCCC(C1)N2CC(C)C (configuration not stated)	1.93%
O=C(O)CSCNC(=O)CC12CC3CC(CC(C3)C1)C2	5.91%
COCCCNC(=O)CN1CCN(Cc2ccccc2Cl)C1=O	-7.51%
COc1ccc(N(CC(=O)Nc2cccc3ccccc23)S(C)(=O)=O)c(OC)c1	0.94%
Cc1ccc(S(=O)(=O)c2nnn3c2nc(N2CCN(c4ccccn4)CC2)c2ccccc23)cc1	87.8% (active)
Cc1nn2c(NCCN(C)C)c3c(nc2c1-c1ccccc1)CCC3	-0.8%
O=C(CSc1nc2[nH]c(=O)[nH]c(=O)c2s1)Nc1cccc(F)c1	-1.8%
CCCN1C(=O)C(NC(C)=O)c2cc(OC)ccc21 (configuration not stated)	1.76%
Cc1cc(=O)oc2c(C(=O)c3ccccc3)c(OCC(N)=O)ccc12	1.4%
C[C@@H]1CN([C@@H](C)CO)C(=O)c2cccc(NC(=O)Nc3cccc4ccccc34)c2O[C@H]1CN(C)S(=O)(=O)c1ccccc1F	-2.31%

Compound	activity
CC(C)C(C)NC(=O)COc1ncnc2ccccc12 (configuration not stated)	1.73%
CCOc1cc(-c2noc(CCC(=O)N3CCOCC3)n2)ccc1OC	-5.84%
COc1ccc(CNC(=O)CCC(=O)Nc2nnc(C(C)C)s2)cc1	-2.06%
O=C(N[C@H]1CC[C@H](CC(=O)N2CCCCC2)O[C@@H]1CO)c1cccc(F)c1	3.8%
CC(C)N(C(=O)CSc1nc(COc2ccccc2)nc2ccccc12)C(C)C	4.08%
O=S(=O)(c1cccs1)N1CCCc2nc(-c3ccc(Br)cc3)ccc21	1.38%
Cc1cccc(Nc2nc3c(S(=O)(=O)c4ccccc4)nnn3c3ccccc23)c1C	47.9% (active)
Cc1ccc(CNC(=O)CC(NC(=O)c2ccccc2)c2ccccc2)cc1 (configuration not stated)	-3.7%
CCCCCCCCCCCCCCCC(=O)O[C@@H]1[C@@H](O)[C@@H](O)C([C@H](NC(=O)[C@@H]2C[C@@H](CCC)CN2C)[C@H](C)Cl)O[C@@H]1SC (some centres not stated)	-0.49%
Cc1ccc(NC(=O)Nc2cc(C)nn2-c2ccccc2)cc1	-3.54%
CC[C@H](NC(=O)[C@H](Cc1ccccc1)NC(=O)[C@H]1O[C@@H](n2cnc3c(=O)[nH]c(N)nc32)[C@H](O)[C@@H]1O)c1ccccc1	1.57%
Cc1cccc(NC(=O)CCn2c(=O)oc3ccccc32)c1	4.67%
COc1cc(Cl)c(C)cc1NC(=O)COC(=O)c1cc(SC)ccc1Cl	35.7% (active)
Cc1ccccc1N1CCN(S(=O)(=O)c2ccc3ccccc3c2)CC1	3.07%
Cc1cc(NC(=O)CSC2=NS(=O)(=O)c3cc(Cl)ccc3N2)no1	-5.75%
CC(=O)c1c(N2CCOCC2)nc(=S)n(Cc2ccccc2)c1C	-2.43%
O=c1cc(N2CCCCC2)c(-c2ccccc2)nn1Cc1cccc(F)c1	30.7% (active)
O=C(NCc1cccnc1)c1ccc(CS(=O)(=O)c2ccc(Br)cc2)o1	-2.47%
CCc1ccc(-c2cc3c(=O)n(CC(=O)NCCCN4CCN(Cc5ccccc5)CC4)nc(C)n3n2)cc1	2.85%
O=C(CSc1ccccn1)N1CCN(S(=O)(=O)c2ccc(Cl)cc2)CC1	-4.04%
CC(=O)c1ccc(S(=O)(=O)N2CCN(c3nc4c(C)c(C)ccc4cc3C#N)CC2)cc1	223% (active)
Cc1ccc(-n2c(COc3ccccc3)nnc2SCC(=O)Nc2ccc3c(c2)OCCO3)cc1	1.23%

Compound	activity
CC1(C)C(C=C(Cl)Cl)C1C(=O)N(Cc1ccc(Cl)cc1)C1CCS(=O)(=O)C1 (configuration not stated)	2.8%
N#Cc1c(N)nc2c3c(sc(=N)c2c1N)NC(=O)CC3c1ccccc1Cl (configuration not stated)	31.7% (active)
COc1ccc(-c2nn(C)c(=O)c3ccccc23)cc1CNC(=O)C1CCCCC1	-3.48%
COC(=O)c1cccc(Cn2ccc3ccc(-c4ccc5ccn(C(=O)C6CCCCC6)c5c4)cc32)c1	33.7% (active)
CCOc1ccccc1N1CCN(C(=S)Nc2ccc(S(N)(=O)=O)cc2)CC1	-6.97%
O=C(CN1C(=O)COc2ccccc21)Nc1ccc(F)cc1	-4.74%
CCSC1=NCCN1S(=O)(=O)c1ccc(F)cc1	8.78%
COc1ccc(C)cc1NC(=O)NCCCCc1ccccc1	-4.58%
Cc1ccc(-c2nc(CS(=O)CC(=O)N3CCN(c4ncccn4)CC3)c(C)o2)cc1 (configuration not stated)	4.76%
CON(C)S(=O)(=O)c1ccc2c(c1)NC(=O)C1CCCN21 (configuration not stated)	-3.22%
COc1ccccc1NC(=O)COC(=O)CNC(=O)C1CCCCC1	-2.69%
Cc1ccc2nc(SCc3nnc(-c4ccccc4[N+](=O)[O-])o3)c(C#N)cc2c1	-0.86%
O=C1CC(c2cccc(F)c2)C2=C(CCCC2=O)N1 (configuration not stated)	1.68%
Cc1nc(CNc2ncnc3ccc(-c4ccc5c(c4)OCO5)cc23)cs1	-0.38%
CCOc1ccc(-c2nnc3ccc(SC)nn23)cc1	48.8% (active)
CCC(C)[C@H]1COCCS(=O)(=O)N1Cc1ccc(C)cc1 (some centres not stated)	-5%
O=C(COC(=O)c1cccc(Cl)c1)Nc1ccc2[nH]c(=O)[nH]c2c1	-0.59%
CCOc1ccc2nc(Cl)c(C3CC(c4ccccc4)=NN3C(=O)c3cccs3)cc2c1 (configuration not stated)	36% (active)
COC(=O)c1cc(S(=O)(=O)N2CCN(c3cc(C)ccc3C)CC2)c[nH]1	11.2%
COc1ccc(C(=O)NCC2CCCCC2)cc1S(=O)(=O)N1CCCC1	3.18%
COc1cc2cc(CN(CCN3CCCC3)C(=O)Nc3ccccc3Cl)c(=O)[nH]c2cc1OC	1.22%
Cc1cc(NC(=O)CSc2nnc(-c3ccc(Cl)s3)o2)no1	6.3%

Compound	activity
O=C(COc1ncnc2c(Cl)cc(Cl)cc12)N1CCN(S(=O)(=O)c2ccccc2)CC1	25.2% (active)
O=C(O)CCC(=O)O	-4.29%
O=C(CNC(=O)C12CC3CC(CC(C3)C1)C2)OCC(=O)N1CCCCC1	-3.15%
CCN(CC)C(=O)CC[C@@H]1CC[C@]2(CCCN(S(=O)(=O)C3CCCCC3)C2)O1	-2.68%
C=CCn1c(=NC(=O)c2cccs2)sc2cc(NC(C)=O)ccc21	31.9% (active)
COc1nc(-c2ccc(Cl)cc2)ccc1-c1noc(-c2cccs2)n1	56.6% (active)
CC(C(=O)N=Nc1c(O)n(C)c2ccc(Br)cc12)n1cnc2ccccc2c1=O (configuration not stated)	2.88%
Cc1cc2oc(=O)cc(-c3ccccc3)c2c(C)c1-c1ccc(OC(F)(F)F)cc1	-5.77%
COc1ccc(-c2nnc3ccc(SCc4ccccc4)nn23)cc1	25.6% (active)
Cc1cc(Br)ccc1NC(=O)c1cnc(N2CCN(c3ccccn3)CC2)c2ccccc12	0.52%
CCOC(=O)CNc1nc2ccccc2n2c(C)nnc12	2.94%
COCCN1CCn2c(nc3cc(NS(C)(=O)=O)ccc32)C1	-3.86%
CC1(Oc2ccccc2-c2ccno2)CCN(Cc2ccc(-c3ccccc3)o2)C1 (configuration not stated)	-3.17%
Cc1csc(SCC(=O)Nc2sccc2C#N)n1	-1.85%
C=CCOC/C=C/C#CCN(CC=C)Cc1ccc(OC)cc1OC	6.98%
CCOC(=O)c1ccc(NC(=O)c2c(NCc3ccccc3)[nH]c(=O)[nH]c2=O)cc1	19.9% (active)
Clc1ccc2nc(CSc3ccccc3)cn2c1	6.58%
CCCCCn1nnnc1C1c2ccccc2C(=O)N1Cc1ccco1 (configuration not stated)	17.3% (active)
O=C(Cn1c(=O)sc2ccccc21)Nc1ccc2c(c1)OCCO2	2.42%
Cc1sc2nc(-c3ccccc3F)oc(=O)c2c1C	1.33%
Cc1cc(C)c2nc(SCC(=O)N(C)C3CCS(=O)(=O)C3)cc(C)c2c1 (configuration not stated)	64% (active)
